# Measurements taken from PubChem BioAssay AID624405 (Broad Institute, 2012).
# The campaign covered roughly 1,900 compounds. About 250 (13%) were called active. Roughly 4% stayed inconclusive and do not appear here.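 How the source made its calls: active means fitted curve reaches 40% rescue activity at or below the top valid dose, in every test run; inconclusive means test runs disagree, some active and some inactive; inactive means every run misses the threshold or moves the wrong way.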 Only a sample is shown. Measured potencies and affinities stand elsewhere.
# Assay: rescue of simvastatin-induced ATP loss – cell-based, C2C12 myotubes, ATP luminescence, cherry pick, dose response (AID 624405);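 further: myotubes are challenged with simvastatin at 10 µM to lower ATP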
# Details: 48 h, scaled: DMSO wells 0, geranylgeraniol wells 100; series mostly up to 19.5 µM
row,Structure (SMILES),outcome
1,CN1CCN(C2=Cc3ccccc3Sc3cc(F)ccc32)CC1,inactive
2,Cc1noc(C)c1S(=O)(=O)Nc1ccc2c(c1)CC(=O)N([C@H](C)CO)C[C@@H](C)[C@@H](CN(C)Cc1ccc(Cl)c(Cl)c1)O2,inactive
3,Cc1noc(C)c1S(=O)(=O)Nc1ccc2c(c1)CC(=O)N([C@H](C)CO)C[C@H](C)[C@@H](CN(C)Cc1ccc(Cl)c(Cl)c1)O2,inactive
4,Cc1noc(C)c1S(=O)(=O)Nc1ccc2c(c1)CC(=O)N([C@@H](C)CO)C[C@@H](C)[C@H](CN(C)Cc1ccc(-c3ccccc3)cc1)O2,inactive
5,Cc1noc(C)c1S(=O)(=O)Nc1ccc2c(c1)CC(=O)N([C@H](C)CO)C[C@@H](C)[C@@H](CN(C)Cc1ccc(C(F)(F)F)cc1)O2,inactive
6,Cc1noc(C)c1S(=O)(=O)Nc1ccc2c(c1)CC(=O)N([C@H](C)CO)C[C@@H](C)[C@H](CN(C)Cc1ccc(Cl)c(Cl)c1)O2,inactive
7,Cc1noc(C)c1S(=O)(=O)Nc1ccc2c(c1)CC(=O)N([C@@H](C)CO)C[C@H](C)[C@@H](CN(C)Cc1ccc(Cl)c(Cl)c1)O2,inactive
8,C/C=C/c1ccc2c(c1)O[C@@H](CN(C)C(=O)NC1CCCCC1)[C@@H](C)CN([C@@H](C)CO)S2(=O)=O,inactive
9,O=C(O)CC(c1ccccc1)n1cccc1 (stereo unspecified),inactive
10,O=C(CN1CCN(C(=O)c2ccco2)CC1)Nc1cc(C(F)(F)F)ccc1Cl,inactive
11,COc1ccc(NC(=O)Nc2ccc3c(c2)C(=O)N([C@H](C)CO)C[C@H](C)[C@H](CN(C)Cc2ccc(C(F)(F)F)cc2)OCCCC[C@@H](C)O3)cc1,inactive
12,CCn1ncc(Br)c1C(=O)Nc1cc(C(=O)OC)ccc1C(=O)OC,inactive
13,O=C(C[C@H]1CC[C@H]2[C@@H](COC[C@@H](O)CN2Cc2ccc(Oc3ccccc3)cc2)O1)N1CCCCC1,inactive
14,O=C(C[C@H]1CC[C@H]2[C@@H](COC[C@H](O)CN2Cc2ccc(Oc3ccccc3)cc2)O1)N1CCCCC1,inactive
15,O=C(C[C@@H]1CC[C@@H]2[C@H](COC[C@H](O)CN2Cc2ccc(C(F)(F)F)cc2)O1)NCCc1ccccc1,inactive
16,O=C(C[C@@H]1CC[C@H]2[C@@H](COC[C@@H](O)CN2Cc2ccc(Oc3ccccc3)cc2)O1)Nc1nccs1,inactive
17,CC(C)NC(=O)Nc1cccc2c1O[C@H](CN(C)Cc1ccc(-c3ccccc3)cc1)[C@@H](C)CN([C@@H](C)CO)C2=O,inactive
18,Cc1ccc(S(=O)(=O)NCCN=C(CN2CCCC2)NS(=O)(=O)c2ccc(C)cc2)cc1,inactive
19,CC(=O)OC1CC(n2ccc(NC(=O)c3ccccc3)nc2=O)OC1CO (stereo unspecified),inactive
20,COc1ccc2oc(=O)cc(CN3CCN(Cc4ccc(OC)c(OC)c4OC)CC3)c2c1,inactive
21,C[C@@H]1CN([C@@H](C)CO)C(=O)Cc2cc(N(C)C)ccc2O[C@H]1CN(C)Cc1ccc2c(c1)OCO2,inactive
22,O=c1c2ccccc2ncn1Cc1nc2ccccc2s1,inactive
23,COc1ccc(Cc2nc(C(=O)Nc3ccc(OC)cc3)cs2)cc1,inactive
24,C[C@@H]1CCCCO[C@@H](CN(C)C(=O)Nc2cccc3ccccc23)[C@@H](C)CN([C@@H](C)CO)C(=O)c2cc(NS(=O)(=O)c3ccc(Cl)cc3)ccc2O1,inactive
25,COc1cccc(C#Cc2ccc3c(c2)O[C@H](CN(C)C(=O)c2ccccn2)[C@H](C)CN([C@H](C)CO)S3(=O)=O)c1,inactive
26,Cc1ccc(S(=O)(=O)N(C)c2ccc(C(=O)O)cc2)cc1,inactive

row,Structure (SMILES),outcome
1,CCC1(C)Cc2c(sc3nc(NN)n(C)c(=O)c23)CO1 (stereo unspecified),inactive
2,C[C@H]1CN([C@@H](C)CO)C(=O)c2cc(C3=CCCCC3)cnc2O[C@H]1CN(C)Cc1ccccc1F,inactive
3,C[C@@H]1CN([C@@H](C)CO)C(=O)c2cc(C#CC3CCCCC3)cnc2O[C@H]1CN(C)S(=O)(=O)c1ccc(F)cc1,inactive
4,C[C@@H]1CN([C@H](C)CO)C(=O)Cc2cc(NC(=O)CCCCCC(=O)Nc3ccccc3N)ccc2O[C@H]1CN(C)Cc1ccc(Oc2ccccc2)cc1,inactive
5,C[C@H]1CN([C@@H](C)CO)C(=O)Cc2cc(NC(=O)CCCCCC(=O)Nc3ccccc3N)ccc2O[C@@H]1CN(C)Cc1ccc(Oc2ccccc2)cc1,inactive
6,O=C(c1ccco1)N(Cc1ccco1)c1ccc(O)cc1,inactive
7,C[C@H]1CCCCO[C@H](CN(C)S(=O)(=O)c2ccc(Cl)cc2)[C@@H](C)CN([C@@H](C)CO)C(=O)c2cc(NS(C)(=O)=O)ccc2O1,inactive
8,COCCNC(=O)CSc1nc2ccccc2c2nc(C)nn12,inactive
9,C[C@H](CO)N1C[C@H](C)[C@@H](CN(C)Cc2ccc(-c3ccccc3)cc2)Oc2ccc(NC(=O)Cn3cnnn3)cc2CC1=O,inactive
10,C[C@@H]1CN([C@@H](C)CO)C(=O)c2cc(C#Cc3ccc(F)cc3)cnc2O[C@H]1CN(C)C(=O)c1ccccc1F,inactive
11,COc1ccc(S(=O)(=O)Nc2ccc3c(c2)C(=O)N([C@H](C)CO)C[C@H](C)[C@H](CN(C)Cc2ccc(Cl)c(Cl)c2)OCCCC[C@@H](C)O3)cc1,inactive
12,CN1C(=O)c2cc(NC(=O)c3cscn3)ccc2OC[C@H]2O[C@H](CC(=O)NCc3ccc(Cl)c(Cl)c3)CC[C@H]21,inactive
13,COc1ccc(S(=O)(=O)Nc2ccc3c(c2)CC(=O)N([C@H](C)CO)C[C@@H](C)[C@H](CN(C)Cc2ccc(Cl)c(Cl)c2)O3)cc1,inactive
14,CC(C)(Oc1ccc(Cl)cc1)C(=O)NCc1ccco1,inactive
15,CN1CCN(c2ccc(NC(=S)NC(=O)c3cccc4c(Br)cccc34)cc2)CC1,inactive
16,C[C@@H]1CCCCO[C@@H](CN(C)C(=O)Nc2ccc(C(F)(F)F)cc2)[C@H](C)CN([C@@H](C)CO)C(=O)c2cc(NC(=O)c3ccccc3)ccc2O1,inactive
17,Cc1ccc(S(=O)(=O)N(C)C[C@H]2Oc3ccc(NC(=O)Cc4ccccc4)cc3CC(=O)N([C@@H](C)CO)C[C@@H]2C)cc1,inactive
18,C[C@@H]1CCCCO[C@H](CN(C)S(=O)(=O)c2ccc(Cl)cc2)[C@@H](C)CN([C@@H](C)CO)C(=O)c2cc(NS(C)(=O)=O)ccc2O1,inactive
19,COc1ccc(C(=O)c2ccc(OC)cc2O)c(O)c1,inactive
20,C[C@H](CO)N1C[C@H](C)[C@H](CN(C)Cc2ccc(C(F)(F)F)cc2)Oc2ccc(NC(=O)CCCCCC(=O)Nc3ccccc3N)cc2CC1=O,inactive
21,C[C@H]1CN([C@@H](C)CO)C(=O)Cc2cc(NC(=O)CCCCCC(=O)Nc3ccccc3N)ccc2O[C@@H]1CN(C)Cc1ccc(C(F)(F)F)cc1,inactive
22,Cc1onc(-c2ccccc2)c1C(=O)OCC(=O)Nc1ccc2c(c1)OCO2,inactive
23,Cc1ccc(NC(=O)C(=S)NCc2ccco2)cc1,inactive
24,FC(F)(F)c1cccc(-c2nnc(-c3ccccc3)c(N3CCOCC3)n2)c1,inactive
25,Cc1ccc(Nc2cc(=O)[nH]c(=O)[nH]2)c(C)c1,inactive
26,COCC(=O)N1C[C@H]2[C@@H](c3ccccc31)[C@@H](CO)N2Cc1ccc(OC)cc1,inactive

row,Structure (SMILES),outcome
1,CCCNC(=O)N(C)C[C@@H]1Oc2cc(-c3ccccc3)ccc2S(=O)(=O)N([C@@H](C)CO)C[C@@H]1C,inactive
2,CC(C)NC(=O)Nc1ccc2c(c1)C(=O)N([C@@H](C)CO)C[C@H](C)[C@H](CN(C)Cc1ccccc1)O2,inactive
3,COc1ccc2cc(C(=O)O)n(CC(=O)c3ccccc3)c2c1,inactive
4,COc1ccc(NC(=O)CSc2nnc(-c3ccccc3Cl)n2Cc2ccco2)c(OC)c1,inactive
5,CCC(CC)C(=O)c1c[nH]c(C(=O)NCC2CCCO2)c1 (stereo unspecified),inactive
6,CN1C[C@H]2[C@@H](c3ccccc31)[C@H](CO)N2Cc1ccccc1,inactive
7,O=C(c1ccc(F)cc1)N1CCC(N2CCCCCC2)CC1,inactive
8,CC(C)c1ccc(NS(=O)(=O)c2ccc(-n3cccn3)cc2)cc1,inactive
9,CCc1cccc(NS(=O)(=O)c2ccc(-n3cccn3)cc2)c1,inactive
10,Cc1ccc(C)c(NS(=O)(=O)c2ccc(-n3cccn3)cc2)c1,inactive
11,Cc1ccc(NS(=O)(=O)c2ccc(-n3cccn3)cc2)cc1Cl,inactive
12,COc1ccc(C#Cc2cnc3c(c2)C(=O)N([C@H](C)CO)C[C@H](C)[C@@H](CN(C)C(=O)Nc2cccc(OC)c2)O3)cc1,inactive
13,COc1cc(C(=O)OCCN2CCOCC2)ccc1O,inactive
14,C[C@@H]1CN([C@@H](C)CO)C(=O)c2cccc(NC(=O)C3CCCCC3)c2O[C@@H]1CN(C)S(=O)(=O)c1ccc(Cl)cc1,inactive
15,C[C@H](CO)N1C[C@H](C)[C@H](CN(C)S(C)(=O)=O)OCCCC[C@H](C)Oc2ccc(NS(=O)(=O)c3ccc(F)cc3)cc2C1=O,inactive
16,COc1ccc(-c2cnc3c(c2)C(=O)N([C@H](C)CO)C[C@H](C)[C@H](CN(C)S(=O)(=O)c2ccc(F)cc2)O3)cc1,inactive
17,Cc1[nH]nc2c1C(c1ccsc1)C(C#N)=C(N)O2 (stereo unspecified),inactive
18,OC[C@H]1[C@H]2c3ccccc3NC[C@H]2N1Cc1ccccc1Cl,inactive
19,CCC(CC)C(=O)Nc1cccc(/C(C)=N/NC(=O)c2ccccc2Cl)c1,inactive
20,COc1cc(OC)cc(C(=O)Nc2ccccc2C(=O)N2CCCC2)c1,inactive
21,O=C(NCc1ccncc1)Nc1ccccc1Cl,inactive
22,C[C@@H]1CN([C@@H](C)CO)C(=O)Cc2cc(NS(=O)(=O)c3ccc(Cl)cc3)ccc2O[C@@H]1CN(C)Cc1ccc(C(F)(F)F)cc1,inactive
23,C[C@@H]1CN([C@@H](C)CO)C(=O)c2cccc(NS(=O)(=O)c3ccccc3)c2O[C@@H]1CN(C)S(=O)(=O)c1cccs1,inactive
24,O=C(Cn1cnc2c(nnn2Cc2ccc(F)cc2)c1=O)NC1CCCC1,inactive
